In PubChem BioAssay (NCATS):
Inconclusive results are not listed. Unmarked numbers belong to inactive results. Activity calls are given as the source filed them. Calls come from the whole dose curve; as a rule, active = well fitted inhibition curve with a large enough effect; inconclusive = small, poorly fitted or top-dose-only effect; inactive = no such curve, though single readings can be large or run the other way.

system: Zika virus NS2B-NS3 protease (linked construct); assay: Primary screen NINDS Rhodamine qHTS for Zika virus inhibitors (AID 1347160); details: purified NS2B-NS3 protease, Rhodamine110 substrate fluorescence; series mostly up to 33.1 µM; activity change, negative = inhibition: at the top concentration; note: nearly all actives have a fitted effect of over 55% in size
Procedure, shortened: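 Enzyme (25 nM, linked NS2B-NS3) was preincubated 15 min with compound in 10 mM Tris-HCl pH 8.0, 0.01% Tween 20. Rhodamine110 substrate (1.5 microM) was then added and fluorescence read at start and after 15 min.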
% is set by controls: 0 for no effect and ±100 for the full control effect.

Row | SMILES | outcome | activity change, negative = inhibition
1 | CN1CCCC1Cc1c[nH]c2ccc(CCS(=O)(=O)c3ccccc3)cc12 (stereo not given) | inactive | 
2 | CC(NC(=O)CC(=O)O)C(=O)Nc1ccccc1C(N)=O (stereo not given) |  | 21.3% [at 57.1 µM]
3 | COC(=O)C1=COC(OC2OC(CO)C(O)C(O)C2O)C2C(C)C(OC(C)=O)C(OC(=O)c3ccccc3)C12 (stereo not given) |  | -4.78%
4 | CC1=CC23[C@H](C=C(C(=O)O)[C@@H]2COC(=O)[C@]3(O)CO)[C@@H]1C (stereo not given in full) | inactive | 
5 | Nc1ncnc2c1c(COc1cccc(Cl)c1)nn2C1CCOCC1 | inactive | 
6 | O=C(c1ccc(Cl)c([N+](=O)[O-])c1)N1CCN(c2ccccc2F)CC1 | inactive | 
7 | Nc1ncnc2c1ncn2[C@H]1O[C@@H](C(=O)N2CCN(CC(=O)Nc3cccc4c3CNC4=O)CC2)[C@H](O)[C@@H]1O |  | 13.3% [at 57.1 µM]
8 | CC1(C)CC[C@]2(C(=O)O[C@@H]3O[C@H](CO)[C@@H](O)[C@H](O)[C@H]3O)CC[C@]3(C)C(=CCC4[C@@]5(C)CC[C@H](OC6OC(C(=O)O)C(OC7OC(CO)C(O)C(O)C7O)C(O)C6O)C(C)(C)C5CC[C@]43C)C2C1 (stereo not given in full) |  | -11.3% [at 15.1 µM]
9 | COc1cc2c(cc1OC)N1C(=O)C[C@@]34C=CC[N@+]5([O-])CC[C@H]2[C@H](CC3)[C@@]145 |  | 3.03%
10 | COC(=O)C1=COC(O[C@@H]2O[C@H](CO)[C@@H](O)[C@H](O)[C@H]2O)[C@@H]2[C@@](C)(O)[C@@H](OC(=O)/C=C/c3ccccc3)C[C@]12O (stereo not given in full) |  | 15.4%
11 | CC(=O)/C=C/C1(O)C(C)(C)CC(O)CC1(C)O (stereo not given) |  | 16.5% [at 57.1 µM]
12 | Cc1onc(-c2ccccc2Cl)c1C(=O)N(C)c1ccc(Cl)cc1 |  | -4.5% [at 57.1 µM]
13 | C=C1C(OC(C)=O)C(=O)C2C(C)(C)C(O)CCC2(C)C1CC(OC(C)=O)/C(C)=C/COC(C)=O (stereo not given) | inactive [at 33.1 µM] | 
14 | C=CC1(C)CC2CCC3C(C)(C(=O)O)CCCC3(C)C2=CC1=O (stereo not given) |  | -6.74%
15 | COc1ccc(Oc2c(Cl)cnn(C3c4ccccc4-c4ccccc43)c2=O)cc1 |  | 2.02% [at 57.1 µM]
